# Screen size: about 13,000 compounds; about 3,200 (25%) showed an effect of 50% or more. The list shows a part of the results.
# Tested on: P. falciparum stage V gametocytes
# Set-up: BacTiter-Glo ATP luminescence viability of purified stage V gametocytes in 384-well plates, per cent inhibition versus DMSO
# Details: 48 h, 5 µM; inhibitor
row,Structure (SMILES),% Inhibition [%]
1,N#Cc1ccc(-n2cc(C(=O)Nc3ccc4c(c3)CCN(C3CCC3)CC4)c(C(F)(F)F)n2)cc1 [TCMDC-136080],23.35
2,O=C(Nc1nc2cc(S(=O)(=O)NCc3ccc(Cl)c(Cl)c3)ccc2n1CCCN1CCCC1)c1ccc(Cl)cc1 [TCMDC-141622],64.1
3,Cc1cccc(CN2CCCN(Cc3ccc(C(=O)Nc4ccc(C)c(F)c4)cc3)CC2)c1 [TCMDC-136396],-4.425
4,CC[C@H]1CN2CC[C@H]1C[C@H]2[C@H](O)c1cc(-c2cccc(C)c2)nc2ccc(OC)cc12 [TCMDC-141191],44.26
5,CCCN(CCCN(CCCN(CCC)C(C)C)c1cc(C)nc(Nc2ccc(Cl)cc2)n1)C(C)C [TCMDC-138003],44.69
6,CS(=O)(=O)CCNCc1cccc(-c2cc3c(Nc4ccc(OCc5ccccc5)cc4)ncnc3cn2)c1 [TCMDC-138240],8.889
7,CC(C)(C)c1ccc(CN2CCCCC(NC(=O)c3cc(-c4cccc(Cl)c4)cs3)C2)cc1 (stereo not drawn) [TCMDC-134468],-11.91
8,CCc1sc(N2CCN(C)CC2)nc1C(=O)Nc1ccc(F)cc1C(F)(F)F [TCMDC-134298],16.91
9,COc1cc(Nc2ncnc3cc(OC)c(OC)cc23)cc([N+](=O)[O-])c1 [TCMDC-138138],82.08
10,Cc1cc(NCCC(=O)Nc2ccccc2)nc(NCCOc2ccccc2)n1 [TCMDC-134878],88.65
11,Cc1ccc(-c2nnc(Nc3ccc(OCC(N)=O)cc3)c3ccccc23)cc1S(=O)(=O)NCC1CCCO1 (centres unmarked) [TCMDC-125617],-6.517
12,CCn1c(-c2nonc2N)nc2c(-c3cccc(NC(=O)Nc4cccc(C#N)c4)c3)ncc(OCCCN)c21 [TCMDC-136195],98.06
13,CN(C)Cc1ccc(O)c(-c2ccc(C(C)(C)C)cc2)n1 [TCMDC-124147],10.19
14,COc1ccccc1-c1nc2c(ccc3nc(N)nc(N)c32)[nH]1 [TCMDC-137976],123.3
15,COc1c(C)cc(I)cc1CNCCCNc1cc(=O)c2ccccc2[nH]1 [TCMDC-140056],-89.66
16,O=C(NCCCCN1CCC(c2cccc3ccccc23)CC1)c1ccc(NC(=O)c2ccc(Cl)cc2)cc1 [TCMDC-138340],-11.24
17,CN(C)Cc1ccc(CNC2CCN(Cc3ccccc3Cl)CC2)cc1 [TCMDC-141671],-2.208
18,Cc1ccc(NC(=O)c2ccc(CN3CCCN(Cc4cccc(O)c4)CC3)cc2)cc1 [TCMDC-136398],-12.68
19,Cc1cc(CNCCCCCCNCc2ccc(Cl)cc2)ccc1O [TCMDC-140414],43.51
20,COc1ccccc1N1CCN(CCCCNC(=O)c2ccc(NC(=O)c3cc(Cl)cc(Cl)c3)cc2)CC1 [TCMDC-138236],3.866
21,CCc1ccc(NC(=O)c2ccc(CN3CCCN(CC4CCCCC4)CC3)cc2)cc1 [TCMDC-136437],-21.72
22,O=C(Nc1cccc(CN2CCCN(CC3CCCCC3)CC2)c1)c1ccc(Cl)c(Cl)c1 [TCMDC-141818],-34.63
23,CCOc1ccccc1CNc1nccc(NCc2ccccc2OC)n1 [TCMDC-135119],40.21

row,Structure (SMILES),% Inhibition [%]
1,COc1ccc(-c2cccc(NC(=O)c3ccc(C#N)cc3)c2)cc1CNC(C)C [TCMDC-132610],13.1
2,COc1cc2c(cc1C(F)(F)F)N(C(=O)Nc1ccc(Br)cn1)CC2 [TCMDC-139015],-19.75
3,Cc1ccc2c(c1)C1(CC(=O)N(CCc3scnc3C)C1=O)C(=O)N2Cc1ccccc1 (stereo not drawn) [TCMDC-136702],3.881
4,CCOc1c(Br)cc(Cl)cc1CNCCCNc1nc2ccccc2[nH]1 [TCMDC-140106],5.667
5,O=C(c1ccccc1N=Nc1c(-c2ccccc2)[nH]n(-c2ccccc2)c1=O)N1CCOCC1 [TCMDC-125746],-15.29
6,CN1CCN(c2ccnc3ccc(NC(=O)Cc4ccc(OCc5ccccc5)cc4)cc23)CC1 [TCMDC-139349],24.22
7,Nc1nc(N)c2c(Oc3cccnc3)cccc2n1 [TCMDC-137990],-4.996
8,COc1cc(NC(=O)/C=C/c2ccccc2Cl)cc(OCCN2CCC(O)(c3ccccc3)CC2)c1 [TCMDC-140934],-1.317
9,O=c1ccccn1CCCC1CCCCN1 (centres unmarked) [TCMDC-140731],9.489
10,CN(C)CCNCc1cccc(-c2ccc3c(Nc4ccc(Oc5ccccn5)cc4)ccnc3c2)c1 [TCMDC-138493],98.43
11,Fc1ccc2nc(-c3cccc(-c4ccc(CNCc5ccccc5)cc4)c3)[nH]c2c1 [TCMDC-132702],-56.98
12,Nc1nc(N)c2c(ccc3c2ccn3CCCCO)n1 [TCMDC-137959],31.47
13,COC(=O)c1cccc(NC(=O)NC2CCN(c3ccnc(Nc4ccc(F)cc4)n3)C2)c1 (stereo not drawn) [TCMDC-133606],-36.49
14,CCCc1cc(OCCCOc2ccccc2)ccc1OCCCON1C(N)=NC(N)=NC1(C)C [TCMDC-131328],103.6
15,O=C(Nc1ccc(Br)cc1)c1cc(Br)ccc1NS(=O)(=O)c1ccc(C(F)(F)F)cc1 [TCMDC-139752],29.13
16,CNC(=O)c1ccccc1Nc1nc(Nc2ccc(N3CCOCC3)cc2)ncc1Cl [TCMDC-134144],-63.52
17,CCN1CCN(C(=O)NC(C(=O)N(C)Cc2ccc(-c3ccc(C(F)(F)F)cc3)cc2)c2cccs2)C(=O)C1=O (centres unmarked) [TCMDC-141576],23.66
18,O=C(/C=C/c1ccc(Cl)cc1)NCCCCCN1CCCC(C(=O)Nc2cccc(Cl)c2)C1 (stereo not drawn) [TCMDC-136121],90.21
19,O=C(NC1CCCCN(Cc2ccccc2O)C1)c1cc(F)cc(F)c1 (stereo not drawn) [TCMDC-141742],24.3
20,O=C(Nc1ccc(N2CCCCC2)c(Cl)c1)c1ccc(Br)o1 [TCMDC-124350],9.025
21,Cc1ccc(C2CCN(CCCCNC(=O)c3ccc(NC(=O)c4ccc(Cl)cc4)cc3)CC2)c(C)c1 [TCMDC-138354],9.967
22,CC(=O)c1ccc(NC(=O)C2c3ccccc3C(=O)N(CC(C)C)C2c2cccs2)cc1 (centres unmarked) [TCMDC-124757],58.39
23,CCOc1cc(NC(=O)Nc2ccnc3ccccc23)cc(OC)c1 [TCMDC-139788],14.31

row,Structure (SMILES),% Inhibition [%]
1,O[C@H]1[C@H](OCc2ccc(-c3ccccc3)cc2)CC[C@@H]1N1CCCCC1 [TCMDC-132078],-8.021
2,CC1CCCN(c2ccc(NC(=O)c3cccs3)cc2[N+](=O)[O-])C1 (centres unmarked) [TCMDC-124625],1.853
3,Cc1ccc(OCCCCONC(=O)c2ccccc2)cc1 [TCMDC-131756],2.332
4,Cc1cccc2nc(-c3cccc(-c4ccc(NC(=O)Cc5ccc[n+]([O-])c5)cc4)c3)[nH]c12 [TCMDC-136993],-15.96
5,O=C(Nc1cc2cc(-c3ccc(CN4CCCCC4)cc3)ccc2n2cnnc12)NC1CCCC1 [TCMDC-136882],63.39
6,O=C(CN1CCN(C(=O)c2ccco2)CC1)Nc1ccc(Br)cc1Cl [TCMDC-124619],-12.46
7,O=C(NCCCCCN1CCCN(C(=O)Nc2ccc(Cl)c(C(F)(F)F)c2)CC1)C1CC1c1ccc(Cl)c(Cl)c1 (centres unmarked) [TCMDC-136255],-20.94
8,COc1cc2nc(N3CCC(CNC(=O)c4cccc5cc[nH]c45)CC3)nc(N)c2cc1OC [TCMDC-138184],101.1
9,O=C1NC(=O)C(c2ccc(Cl)cc2)=C1Nc1cccc(S(=O)(=O)C(F)(F)F)c1 [TCMDC-139487],41.44
10,CCCc1cccc(OC)c1OCCCON1C(N)=NC(N)=NC1(C)C [TCMDC-131338],-11.7
11,CC(=O)N1N=C(c2cccs2)Sc2c1nc(-c1ccc(Cl)cc1)n2C(C)=O [TCMDC-124898],78.97
12,CN(C(=O)C(C)(C)Oc1ccc(Cl)cc1)C1CCN(CCCCCNC(=O)/C=C/c2ccc(Cl)c(Cl)c2)CC1 [TCMDC-139990],51.05
13,CCN(CC)CCNc1ccnc2[nH]c3ccc(Cl)cc3c12 [TCMDC-131832],4.266
14,CC(C)c1ccc(CN2CCCCC(NC(=O)c3cc(-c4cccc(F)c4)cs3)C2)cc1 (centres unmarked) [TCMDC-134463],-60.78
15,O=C(Cn1c(SCc2cccc(F)c2F)cc(=O)c2ccccc21)N(CCCn1ccnc1)Cc1ccc(-c2ccc(C(F)(F)F)cc2)cc1 [TCMDC-141467],68.26
16,CCCCCCn1c(Sc2ccc(C#N)c([N+](=O)[O-])c2)nnc1-c1cc(OC)cc(OC)c1 [TCMDC-135589],37.66
17,Cc1ccccc1CNc1noc(-c2c(-c3ccccc3)noc2C)n1 [TCMDC-134201],-15.74
18,COc1ccc(F)cc1-c1cccc(CNC2CCN(CC3Cn4c(=O)ccc5ccc(F)c3c54)CC2)c1 (stereo not drawn) [TCMDC-134406],-45.9
19,Cl.NC(=O)c1cnc2cc(-c3ccoc3)ccc2c1Nc1ccc(NC(=O)Nc2ccccc2Cl)cc1 [TCMDC-135442],70.72
20,N#Cc1ccc(N(CCOc2ccc(Cl)cc2)Cc2ccccc2C(F)(F)F)cc1C(F)(F)F [TCMDC-132794],-24.46
21,COc1ccc(CCNCc2cc3c(C(C)(C)C)nn(-c4ccc(Cl)cc4)c3[nH]c2=O)cc1OC [TCMDC-125351],40.9
22,Nc1ncc(-c2ccc(F)cc2)cc1-c1nc2ccc(Cl)cc2[nH]1 [TCMDC-138810],-32.19

# Reference: article PMC4552634, “A New Set of Chemical Starting Points with Plasmodium falciparum Transmission-Blocking Potential for Antimalarial Drug Discovery” (PLoS ONE, 2015)
